Screening results from PubChem BioAssay.
Shown is part of a subset that was picked to be rich in hits.
ID4 SMM – binders of human ID4 protein; small molecule microarray, Flag-ID4 binding, fluorescence F/B; P47928; 1.2% of 31,000 active; AID 624137; calls only; call rule not given here;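 also: a binder raises fluorescence above local background on the spot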
Target sequence (P47928 whole entry, looked up): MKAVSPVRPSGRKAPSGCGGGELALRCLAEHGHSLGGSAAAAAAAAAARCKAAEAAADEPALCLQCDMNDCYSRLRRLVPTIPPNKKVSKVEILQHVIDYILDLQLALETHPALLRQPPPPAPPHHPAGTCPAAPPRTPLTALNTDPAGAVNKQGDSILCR
Numbers without * were called inactive.

`Cc1sc2ncnc(SCC(=O)Nc3ccc4c(c3)OCCO4)c2c1C` gave ID4 SMM inactive.
`Cc1cc(C)c(S(=O)(=O)NCC(=O)Nc2ccc(Br)cc2)c(C)c1` gave ID4 SMM inactive.
CCN(CC(=O)Nc1ccc(C(N)=O)cc1)S(=O)(=O)c1ccc(Br)cc1 was read as ID4 SMM inactive.
O=C(CSc1nnnn1C1CCCCC1)Nc1ccccc1[N+](=O)[O-] was read as ID4 SMM inactive.
CNC[C@@H]1OCCCC[C@H](C)Oc2ccc(NC(=O)Nc3ccc4c(c3)OCO4)cc2C(=O)N([C@@H](C)CO)C[C@@H]1C was read as ID4 SMM active.
`CNC[C@H]1OCCCC[C@H](C)Oc2ccc(NS(=O)(=O)c3cccs3)cc2C(=O)N([C@@H](C)CO)C[C@H]1C` gave ID4 SMM inactive.
For Cn1ccc2cc(NC(=O)Nc3cccnc3)ccc21 the results were ID4 SMM active.
For CNC[C@@H]1Oc2ccc(NC(=O)CCN3CCOCC3)cc2CC(=O)N([C@@H](C)CO)C[C@@H]1C the results were ID4 SMM inactive.
O=C1O[C@@H](c2ccccc2)[C@@H](c2ccccc2)N2[C@@H](c3ccc(OCCO)cc3)[C@]3(C(=O)Nc4ccccc43)[C@@H](C(=O)N3CCCCCCC3)[C@H]12 was read as ID4 SMM active.
Screening CC(N=Cc1nc2ccccc2n1C)C12CC3CC(CC(C3)C1)C2 (stereo unspecified) returned ID4 SMM inactive.
Screening O=C(Cn1c(=O)oc2ccccc21)Nc1sc2c(c1C(=O)O)CCCC2 returned ID4 SMM active.
COc1ccc(NC(=O)N(C)C[C@@H]2Oc3cc(-c4ccncc4)ccc3S(=O)(=O)N([C@H](C)CO)C[C@H]2C)cc1 was read as ID4 SMM active.
C[C@H]1CN([C@@H](C)CO)C(=O)CCCn2nncc2CO[C@@H]1CN(C)C(=O)Nc1ccccc1F was read as ID4 SMM inactive.
Screening CNC[C@@H]1Oc2ccc(NC(=O)Cc3ccccc3)cc2CC(=O)N([C@H](C)CO)C[C@@H]1C returned ID4 SMM inactive.
Screening Cc1noc(C)c1NC(=O)N(C)C[C@@H]1OCCCC[C@@H](C)Oc2ccc(NS(C)(=O)=O)cc2C(=O)N([C@H](C)CO)C[C@@H]1C returned ID4 SMM inactive.
`COc1ccc(-c2nc3ccccc3s2)cc1NC(=S)NC(=O)COc1ccc(C)cc1` gave ID4 SMM inactive.
`COc1cc(S(=O)(=O)n2nc(C)cc2C)c(OC)cc1Cl` gave ID4 SMM inactive.
Screening COc1cccc(OC)c1C(=O)Nc1ccc(C(=O)NCC2CCCO2)cc1 (stereo unspecified) returned ID4 SMM inactive.
Screening C=CCn1c(=O)c(C(=O)NCCO)c(O)c2ccccc21 returned ID4 SMM inactive.
For Cc1noc(C)c1NC(=O)N(C)C[C@@H]1OCCCC[C@H](C)Oc2ccc(NS(=O)(=O)c3cn(C)cn3)cc2C(=O)N([C@@H](C)CO)C[C@H]1C the results were ID4 SMM inactive.
For CC(=O)Nc1ccc(OCC(O)Cn2nc(C)cc2C)cc1 (stereo unspecified) the results were ID4 SMM inactive.
For C[C@H](CO)N1C[C@H](C)[C@@H](CN(C)S(=O)(=O)c2cccs2)OCCCC[C@H](C)Oc2ccc(NS(C)(=O)=O)cc2C1=O the results were ID4 SMM active.
For OCc1nc2ccccc2n1CC(O)Cn1ccc2ccccc21 (stereo unspecified) the results were ID4 SMM inactive.
Screening O=C(NCC1CCCO1)C1CC(c2ccccc2O)=NO1 (stereo unspecified) returned ID4 SMM inactive.
For COC(=O)CCC(=O)Nc1ccc(C(N)=O)cc1 the results were ID4 SMM inactive.
Screening COc1ccc(C)cc1NC(=S)NCc1cnn(C)c1 returned ID4 SMM inactive.
Cc1cc(C)c(C#N)c(SCC(=O)Nc2ccc(C(N)=O)cc2)n1 was read as ID4 SMM inactive.
`COc1ccc(NC(=O)CSC2CC(=O)N(c3cc(Cl)cc(Cl)c3)C2=O)cc1` (stereo unspecified) gave ID4 SMM inactive.
`Cc1cccc(NS(=O)(=O)c2cc(C(=O)Nc3ccccc3C(=O)N3CCOCC3)ccc2Cl)c1` gave ID4 SMM inactive.
Screening O=C(Cn1cnc2ccccc2c1=O)NCc1ccco1 returned ID4 SMM inactive.
Screening CCOc1cccc(-c2nnc(SCC(=O)n3c4c(c5ccccc53)CCCC4)n2C)c1 returned ID4 SMM inactive.
Screening CCN(CC(=O)Nc1ccccc1C(F)(F)F)S(=O)(=O)c1ccc(C)cc1 returned ID4 SMM inactive.
`C[C@@H]1CN([C@@H](C)CO)C(=O)CCCn2cc(nn2)CO[C@H]1CN(C)C(=O)c1ccc(N2CCN(C)CC2)cc1` gave ID4 SMM active.
COc1ccc(NC(=O)CN(c2ccc(Br)c(C)c2)S(C)(=O)=O)cc1Cl was read as ID4 SMM inactive.
Screening COC(=O)c1cccc(NC(=O)CN(c2ccc(Cl)c(C(F)(F)F)c2)S(C)(=O)=O)c1C returned ID4 SMM inactive.
For C[C@@H]1CN([C@@H](C)CO)C(=O)c2cc(NC(=O)NC3CCCCC3)ccc2O[C@@H]1CN(C)S(=O)(=O)c1ccc(Cl)cc1 the results were ID4 SMM inactive.
Screening CN(CC(=O)Nc1ccc(Oc2ccccc2)cc1)S(=O)(=O)c1ccc(F)cc1 returned ID4 SMM inactive.
